A short description of test [1]: Cell Viability - LYMP1-002 - Assay at 16 hr (AID 948).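 Further: 0% = DMSO alone and full effect = 92 µM tetraoctylammonium bromide.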 The essentials:
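In this qHTS, lymphoblastoid LYMP1-002 cells (human) receive compounds for 16 hr at 37 C. Viability is taken from CellTiter-Glo ATP luminescence, and AC50 derives from standard Hill fits.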

Test [2] can be described thus: MultiTox-Fluor Cytotoxicity Assay - LYMP1-002 - Dead Cells (AID 960).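 Further: 0% = DMSO and 100% = tetraoctylammonium bromide; nearly all actives have a fitted effect of over 60% in size.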 The essentials:
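Human lymphoblastoid LYMP1-002 cells, 2500/well, treated 16 h at 37 C; dead-cell protease cleavage of bis-AAF-R110 read by fluorescence (485/520); normalized to DMSO and 15 uM tetraoctylammonium bromide; AC50 from Hill fit.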

Test [3] is described as follows: Cell Viability - LYMP2-009 (AID 968).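 Further: series mostly up to about 92 µM; 0% = DMSO alone and the full-kill end = tetraoctylammonium bromide at 92 µM; nearly all actives have a fitted effect of over 55% in size.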
The nature of test [4]: Cell Viability - LYMP2-017 (AID 972). Further: series mostly up to about 92 µM; on the % scale 0 is the no-effect control and ±100 the full control effect; nearly all actives have a fitted effect of over 55% in size. The essentials:
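LYMP2-017 human lymphoblastoid cells (2500/well) settled 5 hr at 37 C, then exposed to compound 24 hr at 37 C in complete medium. Viability taken as intracellular ATP by CellTiter-Glo luminescence after 30 min at RT; AC50 from Hill fits.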

A short description of test [5]: Cell Viability - LYMP2-002 (AID 977).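 Further: series mostly up to about 92 µM; compound exposure lasted 24 h at 37 °C; plate controls were DMSO only for no effect and 92 µM tetraoctylammonium bromide for full effect.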 The essentials:
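Cytotoxicity is scored as concentration-dependent loss of cellular ATP in a human lymphoblastoid line after 24 hr compound treatment at 37 C. AC50 is obtained by modelling concentration-response data with the Hill equation.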

Test [6] can be described thus: Cell Viability - LYMP2-016 (AID 984). Further: on the % scale 0 is the no-effect control and ±100 the full control effect; nearly all actives have a fitted effect of over 55% in size. The essentials: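 Concentration-dependent ATP depletion measured in LYMP2-016 lymphoblastoid cells, 24 h, 37 C; luciferase-based luminescent detection; Hill-equation AC50.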
Test [7] is described as follows: qHTS assay for small molecule antagonists of peroxisome proliferator-activated receptor delta signaling (AID 588535).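 Further: cells co-treated with a PPAR-delta agonist as stimulator during compound exposure.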 The conditions noted are these: HEK293T PPARd-UAS-bla, beta-lactamase FRET ratio, 18 h; 460 nm channel. The essentials:
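HEK293T PPAR-delta-UAS-bla cells, 4000/well, 2% charcoal/dextran FBS; 5 h 37 C; cpd titration; 18 h 37 C; CCF4 2 h RT; FI 460/530 nm; Hill fit → IC50, efficacy.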
A general note: qHTS replaces the single test concentration by a dilution series.

For test [8], the target named is Vitamin D3 receptor (Homo sapiens) (UniProt P11473). Nature of the test: qHTS assay for small molecule agonists of vitamin D receptor signaling (AID 588543; calls by dose curve;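 further: 0% = DMSO basal and 100% = reference agonist control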). The essentials:
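Measured: β-lactamase reporter activity (CCF4, 405 nm excitation, 460/530 nm emission) in HEK293T VDR-UAS-bla cells after 16 h compound exposure at 37 °C. Normalization against 50 nM 1α,25-dihydroxyvitamin D3 and DMSO; Hill-fit EC50.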

Test [9] has as its target Retinoic acid receptor RXR-alpha (Homo sapiens) (UniProt P19793). Nature of the test: qHTS assay for small molecule agonists of retinoid X receptor alpha signaling (AID 588544; calls by dose curve;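 further: 0% = DMSO basal wells and 100% = reference agonist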).
Test [10] has as its target Thyroid hormone receptor beta (Homo sapiens) (UniProt P10828). Nature of the test: qHTS assay for small molecule agonists of thyroid hormone receptor beta signaling (AID 588545; calls by dose curve). The essentials:
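Cells (2500/well) were seeded, incubated 4 hrs at 37 C, dosed with a compound series, incubated 18 hrs, loaded with CCF4 dye for 2 hrs at RT, then read for fluorescence. Data were scaled between DMSO (0%) and 10 nM T3 (100%).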

Test [11] addresses Retinoic acid receptor RXR-alpha (Homo sapiens) (UniProt P19793). As to the kind of experiment: qHTS assay for small molecule antagonists of retinoid X receptor alpha signaling (AID 588546; active means well fitted inhibition curve with a large enough effect in the signal ratio, with a control signal flat, not every such curve was filed as active; the % refers to the signal ratio; further: on the % scale 0 is the no-effect control and ±100 the full control effect). The conditions noted are these: HEK293T RXRa-UAS-bla, beta-lactamase ratio, antagonist mode. The essentials: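 Beta-lactamase reporter inhibition, read as CCF4 fluorescence ratio (ex 405, em 460/530 nm) after 2 h at RT. HEK293T UAS-bla cells, 2500/well, were stimulated with 9-cis-RA at 500 or 100 nM final alongside test compound for 18 h at 37 C.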

Test [12] concerns the target Thyroid hormone receptor beta (Homo sapiens) (UniProt P10828). As to the kind of experiment: qHTS assay for small molecule antagonists of thyroid hormone receptor beta signaling (AID 588547; active means well fitted inhibition curve with a large enough effect in the signal ratio, with a control signal flat, not every such curve was filed as active; the % refers to the signal ratio;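 further: cells stimulated with 0.4 nM T3 agonist during compound exposure; series mostly up to about 77 µM; on the % scale 0 is the no-effect control and ±100 the full control effect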). The conditions noted are these: TR-UAS-bla HEK293, beta-lactamase ratio, antagonist mode, 18 h. The essentials:
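Inhibition of T3-driven (0.4nM final) beta-lactamase reporter activity was measured over 0.59 nM to 92 uM compound after 18 h at 37 C. The cells were GripTite HEK293 TR-UAS-bla in charcoal/dextran-stripped serum, with CCF4 ratio read-out and IC50 from Hill fits.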

Test [13] in a line: qHTS assay for small molecule agonists of the antioxidant response element (ARE) signaling pathway (AID 651741; active means well fitted activation curve with a large enough effect in the signal ratio; the % refers to the signal ratio; further: potency means the concentration at half of the fitted maximal effect; on activation: % of control where 0% means no effect). The essentials:
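Quantitative HTS in HepG2 cells stably expressing an ARE-beta-lactamase reporter; 16 h compound exposure at 37 C, followed by 2 h room-temperature incubation with LiveBLAzer B/G FRET substrate and fluorescence measurement.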

A short description of test [14]: qHTS assay for small molecule activators of the nuclear factor-kappa B (NF-kB) signaling pathway (AID 651749; active means well fitted activation curve with a large enough effect in the signal ratio; the % refers to the signal ratio; further: series mostly up to about 77 µM; % of control where 0% means no effect). The conditions noted are these: NF-kB-bla ME-180 cells, beta-lactamase FRET ratio, 16 h; stronger effect = higher value. The essentials: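 Readout: beta-lactamase reporter driven by an NF-kB response element, detected fluorescently as loss of FRET. Cells were the ME-180 line, treated 16 hr at 37C with pin-transferred compound.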

A short description of test [15]: qHTS assay for small molecule disruptors of the mitochondrial membrane potential - 5 hr assay (AID 651755; calls by dose curve; further: on the % scale 0 is the no-effect control and ±100 the full control effect; nearly all actives have a fitted effect of over 40% in size). The essentials:
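HepG2, 2,000 cells/well, overnight attach; cpd or DMSO 5 hr, 37C/5% CO2; Mito-MPS 30 min 37C; fluor 490/535 + 540/590 nm.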

Test [16] in a line: qHTS assay for environmental chemicals that activate the Aryl hydrocarbon Receptor (AhR) signaling pathway (AID 651777). Further: % of control where 0% means no effect; nearly all actives have a fitted effect of over 15% in size. The conditions noted are these: 1A2-DRE human hepatoma cells, luciferase, 24 h; activation: stronger effect = higher value. The essentials:
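AhR activation is scored as a rise in luciferase from a stable DRE–CYP1A2 promoter construct in human hepatoma cells. Treatment lasts 24 hr at 37 C; detection uses One-Glo after 30 min at room temperature.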

The target of test [17] is Nuclear receptor ROR-gamma (Homo sapiens) (UniProt P51449). Nature of the test: qHTS assay for small molecule antagonists of the retinoid-related orphan receptor gamma (ROR-gamma) signaling pathway (AID 651802).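 Further: luciferase reporter luminescence driven by ROR response element; series mostly up to about 92 µM; on the % scale 0 is the no-effect control and ±100 the full control effect; nearly all actives have a fitted effect of over 60% in size.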 The essentials: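 CHO cells with TET-inducible ROR-gamma and RORE-luciferase reporter, dosed then doxycycline-induced. After 16 h at 37C, One-Glo luminescence read; decreased signal indicates antagonism.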

Test [18] is described as follows: qHTS assay for cell viability of HEK293 cells (AID 743288). Further: on the % scale 0 is the no-effect control and ±100 the full control effect; nearly all actives have a fitted effect of over 50% in size. The conditions noted are these: ATP luminescence (CellTiter-Glo), 18 h, stronger effect = lower value. The essentials:
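Luminescent ATP quantitation served as the viability read-out. Cells (parental HEK293, 2,000/well) received compounds after at least 5 h at 37 C and were exposed for 18 h before a 30 min room-temperature reagent step.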

Test [19] has as its target Glucocorticoid receptor (Homo sapiens) (UniProt P04150). Nature of the test: qHTS assay for small molecule agonists of glucocorticoid receptor signaling (AID 588532; active means well fitted curve in the direction sought with a large enough effect in the signal ratio, with a control signal flat; the % refers to the signal ratio;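 further: 100% = dexamethasone at 0.1 µM and 0% = DMSO only wells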). The conditions noted are these: HeLa MMTV-bla, beta-lactamase ratio, agonist, 18 h; stronger effect = higher value; percent of dexamethasone control, DMSO zero. The essentials:
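Using MMTV-bla HeLa cells in medium with 1% stripped FBS and 25 mM HEPES, compounds were titrated and incubated overnight-length (18 h). Beta-lactamase cleavage of CCF4 was quantified by dual-emission fluorescence.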

Where “and” joins values, the source holds several entries; their conditions need not be identical. Equal values may be shown once. Inconclusive results are not listed. Calls of active or inactive are those of the source. Unless noted, the call rests on the fitted dose curve; in most records, active means well fitted curve in the direction sought with a large enough effect; inconclusive means small, poorly fitted or top-dose-only effect, or another doubt; inactive means no such curve, though single readings can be large; an effect the other way counts as inactive or inconclusive.

Nuclear receptor ROR-gamma (Homo sapiens), sequence (P51449 whole entry, looked up): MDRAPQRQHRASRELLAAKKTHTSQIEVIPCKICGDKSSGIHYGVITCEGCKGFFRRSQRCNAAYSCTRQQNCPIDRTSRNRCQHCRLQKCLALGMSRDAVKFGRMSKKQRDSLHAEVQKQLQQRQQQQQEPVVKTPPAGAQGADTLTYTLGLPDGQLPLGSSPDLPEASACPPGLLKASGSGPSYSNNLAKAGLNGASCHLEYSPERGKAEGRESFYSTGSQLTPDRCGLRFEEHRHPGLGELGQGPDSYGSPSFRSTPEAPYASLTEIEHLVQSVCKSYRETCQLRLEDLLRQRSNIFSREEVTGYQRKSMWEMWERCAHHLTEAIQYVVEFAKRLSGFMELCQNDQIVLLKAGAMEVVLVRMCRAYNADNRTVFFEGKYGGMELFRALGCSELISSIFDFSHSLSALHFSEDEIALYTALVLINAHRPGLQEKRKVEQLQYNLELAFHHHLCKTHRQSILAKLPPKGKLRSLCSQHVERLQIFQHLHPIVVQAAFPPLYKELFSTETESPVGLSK
Glucocorticoid receptor (Homo sapiens), sequence (P04150 whole entry, looked up): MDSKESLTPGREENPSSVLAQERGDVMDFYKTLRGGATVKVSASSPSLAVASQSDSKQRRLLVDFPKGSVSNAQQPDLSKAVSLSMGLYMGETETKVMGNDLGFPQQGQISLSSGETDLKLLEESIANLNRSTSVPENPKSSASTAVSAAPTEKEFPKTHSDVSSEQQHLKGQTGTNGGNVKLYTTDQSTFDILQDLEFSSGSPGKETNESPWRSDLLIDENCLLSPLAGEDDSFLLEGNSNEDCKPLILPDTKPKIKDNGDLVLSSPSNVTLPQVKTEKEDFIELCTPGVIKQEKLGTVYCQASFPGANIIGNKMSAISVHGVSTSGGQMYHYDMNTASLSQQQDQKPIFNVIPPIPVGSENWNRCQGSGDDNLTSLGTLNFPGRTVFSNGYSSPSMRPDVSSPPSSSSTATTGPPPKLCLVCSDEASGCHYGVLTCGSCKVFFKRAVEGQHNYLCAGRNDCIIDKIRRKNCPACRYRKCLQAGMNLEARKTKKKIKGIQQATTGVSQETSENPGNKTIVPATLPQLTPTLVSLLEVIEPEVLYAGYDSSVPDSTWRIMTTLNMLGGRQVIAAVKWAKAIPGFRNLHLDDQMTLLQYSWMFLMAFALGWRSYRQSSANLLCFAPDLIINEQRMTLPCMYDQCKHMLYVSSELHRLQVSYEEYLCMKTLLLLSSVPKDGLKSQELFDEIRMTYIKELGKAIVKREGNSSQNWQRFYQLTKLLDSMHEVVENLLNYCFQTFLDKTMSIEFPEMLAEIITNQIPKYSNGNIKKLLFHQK
Retinoic acid receptor RXR-alpha (Homo sapiens), sequence (P19793 whole entry, looked up): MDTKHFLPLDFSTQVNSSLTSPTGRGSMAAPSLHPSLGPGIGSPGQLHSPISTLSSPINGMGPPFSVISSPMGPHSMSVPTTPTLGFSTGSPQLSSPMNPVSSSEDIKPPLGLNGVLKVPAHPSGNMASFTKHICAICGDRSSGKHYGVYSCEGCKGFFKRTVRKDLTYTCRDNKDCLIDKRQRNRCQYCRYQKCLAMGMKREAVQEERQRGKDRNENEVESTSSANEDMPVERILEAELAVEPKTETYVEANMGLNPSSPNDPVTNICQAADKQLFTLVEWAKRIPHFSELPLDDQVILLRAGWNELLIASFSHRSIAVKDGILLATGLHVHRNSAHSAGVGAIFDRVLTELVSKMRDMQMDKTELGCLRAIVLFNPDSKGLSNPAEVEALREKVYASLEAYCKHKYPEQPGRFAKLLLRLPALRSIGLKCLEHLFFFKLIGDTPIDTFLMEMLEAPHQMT
Thyroid hormone receptor beta (Homo sapiens), sequence (P10828 whole entry, looked up): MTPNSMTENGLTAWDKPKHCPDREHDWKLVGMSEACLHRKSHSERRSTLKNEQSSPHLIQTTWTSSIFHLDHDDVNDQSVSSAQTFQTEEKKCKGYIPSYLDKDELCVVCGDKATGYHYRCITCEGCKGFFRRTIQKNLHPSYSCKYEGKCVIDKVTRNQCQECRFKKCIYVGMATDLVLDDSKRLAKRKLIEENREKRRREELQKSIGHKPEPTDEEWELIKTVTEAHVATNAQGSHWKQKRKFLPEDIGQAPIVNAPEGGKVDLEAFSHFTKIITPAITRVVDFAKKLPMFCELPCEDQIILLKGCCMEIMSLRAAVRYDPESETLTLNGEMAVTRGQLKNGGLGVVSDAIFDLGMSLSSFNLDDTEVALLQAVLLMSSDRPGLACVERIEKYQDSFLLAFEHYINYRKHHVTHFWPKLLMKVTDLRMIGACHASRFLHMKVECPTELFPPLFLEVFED
Vitamin D3 receptor (Homo sapiens), sequence (P11473 whole entry, looked up): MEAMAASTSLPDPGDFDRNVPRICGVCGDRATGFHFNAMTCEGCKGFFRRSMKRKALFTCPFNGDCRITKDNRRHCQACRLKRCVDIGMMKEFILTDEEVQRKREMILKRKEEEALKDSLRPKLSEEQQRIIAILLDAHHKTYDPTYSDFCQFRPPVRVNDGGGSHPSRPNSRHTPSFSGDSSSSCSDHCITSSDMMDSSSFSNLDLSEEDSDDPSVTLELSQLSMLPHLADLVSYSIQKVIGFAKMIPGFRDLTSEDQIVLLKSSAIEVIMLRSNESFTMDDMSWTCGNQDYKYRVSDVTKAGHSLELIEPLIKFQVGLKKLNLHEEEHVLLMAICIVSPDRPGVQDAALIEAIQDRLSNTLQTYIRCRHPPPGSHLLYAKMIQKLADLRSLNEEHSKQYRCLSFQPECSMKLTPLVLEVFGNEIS

For the compound `CN(C)C(=O)Nc1cccc(C(F)(F)F)c1`, the outcome in test [1], in test [8] and in test [9] was inactive. Further, the Potency entry in test [2], in [3], in test [4], in test [5], in test [6] and in test [10] was “inactive” each time. The Potency result in test [13], in [15] and in test [17] was “inactive” each time. In addition, the max response in test [7] was -0.756% and 6.11%; in test [11], 1.67% (inactive) and -16% (inactive); in [18], 3% (inactive) and -3.2% (inactive). Moreover, the activity change % (negative = inhibition) in test [12] was -7.4% (inactive) and -5.84% (inactive). The activation in [14] was 0.0409% (inactive) and 1.96% (inactive); in [16], -0.624% (inactive) and 0.852% (inactive).

Regarding `C=C(Cl)CSC(=S)N(CC)CC`, the result in test [1] and in test [9] was inactive. Further, the Potency entry in test [2], in [5], in test [10] and in test [17] was “inactive” in each case. Moreover, the max response was -17.2% in [7], 1.31% (inactive) in test [11] and 5.22% (inactive) in test [18]. Moreover, in test [12], the activity change % (negative = inhibition) is 0.68% (inactive). Moreover, the results for the activation in test [14] and in test [16] were -0.634% (inactive) and 0.101% (inactive), respectively.

Take `Cc1ccc2c(C)cccc2c1`: the outcome in test [1] was inactive. Moreover, the Potency result in test [4], in [5], in test [6] and in test [15] was “inactive” throughout. For the same compound, the activation in [19] was -2.73% (inactive); in test [16] it was -0.533% (inactive). Further, the max response in test [7] was determined as 16.7%.

Take `Oc1cccc(Cl)c1Cl`: the Potency result in [2], in [3], in test [6], in [10], in test [15] and in test [17] was “inactive” throughout. Besides, the activation in test [19] was -0.403% (inactive); in test [16] it was 0.0475% (inactive). The compound was called inactive in [9]. The max response in test [11] is -5.77% (inactive). For the same compound, the activity change % (negative = inhibition) in test [12] was 9.41% (inactive).

Take `N#CCBr`: the call in test [1] and in [9] was inactive. In addition, the Potency entry in [2], in test [3], in test [4], in test [5], in test [6] and in test [15] was “inactive” in each case. Also, in test [17], the Potency result is “inactive”. The activation is -5.38% (inactive) in [19], 0.342% (inactive) in test [14] and 13.7% (inactive) in test [16]. The results for the max response in [11] and in [18] were -1.67% (inactive) and -4.55% (inactive), respectively. Further, the activity change % (negative = inhibition) in [12] is 11.7% (inactive). In [13], the Potency was 16.8 µM (active).

For the origin of these results see PubChem BioAssay (NCATS).
